# Laboratory results from ChEMBL document CHEMBL1961873, “Compounds: GSK PKIS; Assays: Nanosyn kinase panel” (2012).
# Tests used:
# [1] = molecular target: Platelet-derived growth factor receptor beta (Homo sapiens) (UniProt P09619); conditions: at 1 µM;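 also: each value is a mean percent inhibition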
# [2] = molecular target: Tyrosine-protein kinase FRK (Homo sapiens) (UniProt P42685); conditions: at 0.1 µM
# [3] = molecular target: Tyrosine-protein kinase FRK (Homo sapiens) (UniProt P42685); conditions: at 1 µM
# [4] = molecular target: Protein-tyrosine kinase 2-beta (Homo sapiens) (UniProt Q14289); conditions: at 0.1 µM
# [5] = molecular target: Protein-tyrosine kinase 2-beta (Homo sapiens) (UniProt Q14289); conditions: at 1 µM
# [6] = molecular target: Proto-oncogene tyrosine-protein kinase receptor Ret (Homo sapiens) (UniProt P07949); conditions: at 0.1 µM
# [7] = molecular target: Proto-oncogene tyrosine-protein kinase receptor Ret (Homo sapiens) (UniProt P07949); conditions: at 1 µM
# [8] = tested on: Proto-oncogene tyrosine-protein kinase receptor Ret (Homo sapiens), P07949 [V804L]; conditions: at 0.1 µM
# [9] = tested on: Proto-oncogene tyrosine-protein kinase receptor Ret (Homo sapiens), P07949 [V804L]; conditions: at 1 µM
# [10] = tested on: Proto-oncogene tyrosine-protein kinase receptor Ret (Homo sapiens), P07949 [Y791F]; conditions: at 0.1 µM
# [11] = tested on: Proto-oncogene tyrosine-protein kinase receptor Ret (Homo sapiens), P07949 [Y791F]; conditions: at 1 µM
# [12] = molecular target: Macrophage-stimulating protein receptor (Homo sapiens) (UniProt Q04912); conditions: at 0.1 µM
# [13] = molecular target: Macrophage-stimulating protein receptor (Homo sapiens) (UniProt Q04912); conditions: at 1 µM
# [14] = molecular target: Proto-oncogene tyrosine-protein kinase ROS (Homo sapiens) (UniProt P08922); conditions: at 0.1 µM
# [15] = molecular target: Proto-oncogene tyrosine-protein kinase ROS (Homo sapiens) (UniProt P08922); conditions: at 1 µM
# [16] = molecular target: Proto-oncogene tyrosine-protein kinase Src (Homo sapiens) (UniProt P12931); conditions: at 0.1 µM
# [17] = molecular target: Proto-oncogene tyrosine-protein kinase Src (Homo sapiens) (UniProt P12931); conditions: at 1 µM
# [18] = molecular target: Tyrosine-protein kinase Srms (Homo sapiens) (UniProt Q9H3Y6); conditions: at 0.1 µM
# [19] = molecular target: Tyrosine-protein kinase Srms (Homo sapiens) (UniProt Q9H3Y6); conditions: at 1 µM
# [20] = molecular target: Tyrosine-protein kinase SYK (Homo sapiens) (UniProt P43405); conditions: at 0.1 µM;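 also: reported percentages are mean inhibition values for SYK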
# Chain of Proto-oncogene tyrosine-protein kinase Src (Homo sapiens) (P12931 2-536 limits assumed): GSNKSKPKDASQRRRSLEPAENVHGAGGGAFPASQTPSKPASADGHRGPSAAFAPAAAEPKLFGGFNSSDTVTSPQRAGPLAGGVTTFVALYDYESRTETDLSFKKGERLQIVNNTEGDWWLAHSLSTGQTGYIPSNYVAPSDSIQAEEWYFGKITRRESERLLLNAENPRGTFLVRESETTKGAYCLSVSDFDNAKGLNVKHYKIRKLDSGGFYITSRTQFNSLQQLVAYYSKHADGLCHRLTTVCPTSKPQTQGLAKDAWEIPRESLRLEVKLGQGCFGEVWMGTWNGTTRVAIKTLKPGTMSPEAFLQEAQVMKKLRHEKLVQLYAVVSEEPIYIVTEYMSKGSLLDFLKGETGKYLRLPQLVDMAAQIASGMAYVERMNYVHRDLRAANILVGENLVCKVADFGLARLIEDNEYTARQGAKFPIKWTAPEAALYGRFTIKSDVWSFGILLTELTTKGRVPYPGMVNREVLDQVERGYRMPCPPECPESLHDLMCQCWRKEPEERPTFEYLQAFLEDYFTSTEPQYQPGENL
# Chain of Tyrosine-protein kinase FRK (Homo sapiens) (P42685 whole entry): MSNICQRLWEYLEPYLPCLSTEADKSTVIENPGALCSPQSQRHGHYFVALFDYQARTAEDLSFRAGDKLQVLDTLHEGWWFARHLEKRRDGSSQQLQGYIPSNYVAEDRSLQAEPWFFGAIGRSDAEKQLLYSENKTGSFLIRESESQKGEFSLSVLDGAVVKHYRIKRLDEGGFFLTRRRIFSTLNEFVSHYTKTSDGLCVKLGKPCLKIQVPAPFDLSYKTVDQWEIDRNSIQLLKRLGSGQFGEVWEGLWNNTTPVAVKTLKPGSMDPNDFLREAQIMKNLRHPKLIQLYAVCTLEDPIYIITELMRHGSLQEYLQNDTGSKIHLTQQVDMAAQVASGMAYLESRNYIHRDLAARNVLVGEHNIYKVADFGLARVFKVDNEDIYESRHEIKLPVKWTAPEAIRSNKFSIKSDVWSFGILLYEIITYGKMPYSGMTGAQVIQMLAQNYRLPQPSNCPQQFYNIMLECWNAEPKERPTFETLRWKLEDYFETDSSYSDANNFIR
# Chain of Platelet-derived growth factor receptor beta (Homo sapiens) (P09619 whole entry): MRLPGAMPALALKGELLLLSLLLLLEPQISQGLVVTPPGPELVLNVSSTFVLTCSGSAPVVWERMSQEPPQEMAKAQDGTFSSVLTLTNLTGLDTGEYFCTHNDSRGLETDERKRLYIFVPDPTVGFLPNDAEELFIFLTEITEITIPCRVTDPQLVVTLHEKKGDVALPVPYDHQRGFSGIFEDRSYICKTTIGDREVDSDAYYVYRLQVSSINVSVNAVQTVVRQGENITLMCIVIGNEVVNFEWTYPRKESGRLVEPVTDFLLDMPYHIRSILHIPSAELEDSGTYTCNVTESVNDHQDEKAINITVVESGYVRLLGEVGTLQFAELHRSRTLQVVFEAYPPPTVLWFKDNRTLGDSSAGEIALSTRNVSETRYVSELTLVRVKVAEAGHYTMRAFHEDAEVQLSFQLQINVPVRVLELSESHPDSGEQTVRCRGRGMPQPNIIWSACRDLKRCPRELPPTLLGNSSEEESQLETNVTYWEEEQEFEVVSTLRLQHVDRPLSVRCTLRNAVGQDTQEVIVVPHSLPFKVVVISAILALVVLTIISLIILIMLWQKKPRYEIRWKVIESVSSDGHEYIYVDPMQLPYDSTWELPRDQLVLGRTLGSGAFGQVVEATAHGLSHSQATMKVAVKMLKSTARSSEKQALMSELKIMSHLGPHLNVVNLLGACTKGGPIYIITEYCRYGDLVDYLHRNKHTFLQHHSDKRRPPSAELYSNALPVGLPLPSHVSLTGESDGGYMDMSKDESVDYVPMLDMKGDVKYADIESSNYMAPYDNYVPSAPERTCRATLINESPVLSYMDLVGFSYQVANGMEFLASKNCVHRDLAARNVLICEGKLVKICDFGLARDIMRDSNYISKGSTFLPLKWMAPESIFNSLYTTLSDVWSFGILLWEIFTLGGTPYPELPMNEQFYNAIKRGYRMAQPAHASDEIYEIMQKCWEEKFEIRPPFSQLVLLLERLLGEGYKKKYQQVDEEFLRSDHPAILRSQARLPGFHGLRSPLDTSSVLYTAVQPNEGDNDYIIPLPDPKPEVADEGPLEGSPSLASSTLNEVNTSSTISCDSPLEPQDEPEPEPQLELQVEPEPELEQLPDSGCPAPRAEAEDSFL
# Chain of Proto-oncogene tyrosine-protein kinase receptor Ret (Homo sapiens) (P07949 whole entry): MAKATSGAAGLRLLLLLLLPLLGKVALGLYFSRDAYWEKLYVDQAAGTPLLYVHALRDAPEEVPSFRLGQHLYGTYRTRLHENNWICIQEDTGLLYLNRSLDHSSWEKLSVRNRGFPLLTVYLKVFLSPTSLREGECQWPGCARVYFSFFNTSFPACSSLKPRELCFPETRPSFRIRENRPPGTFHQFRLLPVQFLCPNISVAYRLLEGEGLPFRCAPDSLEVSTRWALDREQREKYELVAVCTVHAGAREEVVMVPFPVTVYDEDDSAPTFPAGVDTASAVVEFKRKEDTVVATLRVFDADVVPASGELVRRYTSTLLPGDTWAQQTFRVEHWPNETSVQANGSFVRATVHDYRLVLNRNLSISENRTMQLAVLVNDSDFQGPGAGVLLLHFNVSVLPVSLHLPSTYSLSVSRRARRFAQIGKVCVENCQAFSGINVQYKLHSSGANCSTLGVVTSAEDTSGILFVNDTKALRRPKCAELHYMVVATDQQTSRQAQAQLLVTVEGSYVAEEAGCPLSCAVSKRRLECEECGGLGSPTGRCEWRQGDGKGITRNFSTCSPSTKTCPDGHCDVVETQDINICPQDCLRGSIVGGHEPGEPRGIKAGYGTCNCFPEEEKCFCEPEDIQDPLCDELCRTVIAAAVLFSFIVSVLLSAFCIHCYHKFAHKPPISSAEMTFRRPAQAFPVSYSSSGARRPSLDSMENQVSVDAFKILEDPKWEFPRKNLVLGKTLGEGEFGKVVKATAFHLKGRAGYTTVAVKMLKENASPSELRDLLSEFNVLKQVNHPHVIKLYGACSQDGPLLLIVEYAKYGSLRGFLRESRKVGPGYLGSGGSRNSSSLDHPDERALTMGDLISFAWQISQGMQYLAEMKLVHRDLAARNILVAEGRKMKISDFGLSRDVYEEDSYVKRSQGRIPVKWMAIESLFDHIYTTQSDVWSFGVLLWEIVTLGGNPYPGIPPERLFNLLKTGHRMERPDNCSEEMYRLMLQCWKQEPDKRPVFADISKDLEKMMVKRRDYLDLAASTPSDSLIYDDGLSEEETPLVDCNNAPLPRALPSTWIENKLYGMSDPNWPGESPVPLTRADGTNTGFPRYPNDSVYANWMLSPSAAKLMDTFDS
# Chain of Tyrosine-protein kinase Srms (Homo sapiens) (Q9H3Y6 whole entry): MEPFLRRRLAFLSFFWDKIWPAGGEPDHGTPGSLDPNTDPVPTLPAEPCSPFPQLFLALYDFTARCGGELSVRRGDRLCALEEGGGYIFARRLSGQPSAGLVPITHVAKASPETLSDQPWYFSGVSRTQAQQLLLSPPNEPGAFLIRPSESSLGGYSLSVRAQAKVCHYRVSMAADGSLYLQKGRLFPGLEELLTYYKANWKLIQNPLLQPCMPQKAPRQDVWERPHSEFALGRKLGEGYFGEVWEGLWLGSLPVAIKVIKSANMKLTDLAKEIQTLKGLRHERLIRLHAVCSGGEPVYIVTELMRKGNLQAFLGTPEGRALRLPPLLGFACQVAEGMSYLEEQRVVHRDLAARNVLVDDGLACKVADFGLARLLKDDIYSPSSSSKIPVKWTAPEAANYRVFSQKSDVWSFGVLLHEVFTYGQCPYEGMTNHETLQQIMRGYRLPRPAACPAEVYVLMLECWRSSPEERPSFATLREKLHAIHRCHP
# Chain of Proto-oncogene tyrosine-protein kinase receptor Ret (Homo sapiens), P07949 [V804L] (P07949 whole entry V804L): as the sequence (P07949 whole entry) above, with V804L counted along it
# Chain of Proto-oncogene tyrosine-protein kinase receptor Ret (Homo sapiens), P07949 [Y791F] (P07949 whole entry Y791F): as the sequence (P07949 whole entry) above, with Y791F counted along it
# Chain of Protein-tyrosine kinase 2-beta (Homo sapiens) (Q14289 whole entry, looked up): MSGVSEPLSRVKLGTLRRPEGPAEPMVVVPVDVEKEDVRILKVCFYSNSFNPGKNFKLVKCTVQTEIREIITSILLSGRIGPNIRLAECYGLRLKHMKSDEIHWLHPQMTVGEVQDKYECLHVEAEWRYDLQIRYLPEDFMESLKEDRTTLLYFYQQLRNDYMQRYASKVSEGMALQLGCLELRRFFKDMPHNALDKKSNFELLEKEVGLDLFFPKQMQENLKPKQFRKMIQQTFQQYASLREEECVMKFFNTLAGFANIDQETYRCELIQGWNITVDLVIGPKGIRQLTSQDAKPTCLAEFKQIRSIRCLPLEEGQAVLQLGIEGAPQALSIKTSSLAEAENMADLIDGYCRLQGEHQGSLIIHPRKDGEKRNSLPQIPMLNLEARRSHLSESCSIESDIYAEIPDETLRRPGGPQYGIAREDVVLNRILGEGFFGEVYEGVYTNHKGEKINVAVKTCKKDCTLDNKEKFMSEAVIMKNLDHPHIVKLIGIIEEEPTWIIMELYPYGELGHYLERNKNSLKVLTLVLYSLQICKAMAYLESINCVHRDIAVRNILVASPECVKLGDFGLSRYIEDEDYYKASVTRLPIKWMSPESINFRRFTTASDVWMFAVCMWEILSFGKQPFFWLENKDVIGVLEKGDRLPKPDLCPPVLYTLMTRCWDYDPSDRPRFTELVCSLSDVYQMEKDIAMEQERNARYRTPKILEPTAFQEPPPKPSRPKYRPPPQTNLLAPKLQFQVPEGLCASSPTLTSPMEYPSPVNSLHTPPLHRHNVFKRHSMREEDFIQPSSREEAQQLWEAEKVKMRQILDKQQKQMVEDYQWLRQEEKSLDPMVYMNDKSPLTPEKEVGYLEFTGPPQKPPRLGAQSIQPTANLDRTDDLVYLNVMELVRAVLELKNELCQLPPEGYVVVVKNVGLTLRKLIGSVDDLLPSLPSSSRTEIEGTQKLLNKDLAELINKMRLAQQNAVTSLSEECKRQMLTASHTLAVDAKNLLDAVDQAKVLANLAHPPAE
compound,measurement,setting,value
CC(=O)Nc1cccc(C#Cc2cncnc2Nc2ccc(OCc3cccc(F)c3)c(Cl)c2)n1,inhibition,[1],9.6%
same,inhibition,[2],0.61%
same,inhibition,[3],1.2%
same,inhibition,[4],-2.77%
same,inhibition,[5],8.14%
same,inhibition,[6],-1.11%
same,inhibition,[7],2.59%
same,inhibition,[8],0.14%
same,inhibition,[9],10.2%
same,inhibition,[10],0.37%
same,inhibition,[11],13.9%
same,inhibition,[12],0.21%
same,inhibition,[13],0.21%
same,inhibition,[14],2.41%
same,inhibition,[15],-0.69%
same,inhibition,[16],2.96%
same,inhibition,[17],0.48%
same,inhibition,[18],1.99%
same,inhibition,[19],6.25%
same,inhibition,[20],5.47%
Fc1cccc(COc2ccc(Nc3ncnc4cc(-c5ccc[nH]5)sc34)cc2Cl)c1,inhibition,[1],8.52%
same,inhibition,[2],2.14%
same,inhibition,[3],2.25%
same,inhibition,[4],7.86%
same,inhibition,[5],11.5%
same,inhibition,[6],9%
same,inhibition,[7],11.5%
same,inhibition,[8],3.25%
same,inhibition,[9],8.38%
same,inhibition,[10],7.54%
same,inhibition,[11],15.8%
same,inhibition,[12],4.56%
same,inhibition,[13],4.33%
same,inhibition,[14],9.9%
same,inhibition,[15],12.1%
same,inhibition,[16],3.22%
same,inhibition,[17],6.79%
same,inhibition,[18],-0.83%
same,inhibition,[19],1.08%
same,inhibition,[20],1.5%
Nc1ncnc2occ(-c3ccc(NC(=O)Nc4cccc(C(F)(F)F)c4)cc3)c12,inhibition,[1],94.8%
same,inhibition,[2],4.28%
same,inhibition,[3],21.2%
same,inhibition,[4],8.39%
same,inhibition,[5],32.3%
same,inhibition,[6],84.9%
same,inhibition,[7],87.2%
same,inhibition,[8],64.8%
same,inhibition,[9],79.9%
same,inhibition,[10],73.9%
same,inhibition,[11],86.3%
same,inhibition,[12],2.56%
same,inhibition,[13],27.7%
same,inhibition,[14],6%
same,inhibition,[15],21.7%
same,inhibition,[16],14.4%
same,inhibition,[17],52.8%
same,inhibition,[18],-4.22%
same,inhibition,[19],-3.07%
same,inhibition,[20],-4.82%
O=C1NC(=O)C(N2CCc3ccccc32)=C1c1ccc(Cl)cc1,inhibition,[1],8.69%
same,inhibition,[2],2.55%
same,inhibition,[3],3.4%
same,inhibition,[4],8.33%
same,inhibition,[5],7.03%
same,inhibition,[6],2.35%
same,inhibition,[7],10.1%
same,inhibition,[8],7.17%
same,inhibition,[9],9.11%
same,inhibition,[10],11.4%
same,inhibition,[11],10.4%
same,inhibition,[12],-2.48%
same,inhibition,[13],2.52%
same,inhibition,[14],10.9%
same,inhibition,[15],14.1%
same,inhibition,[16],5.94%
same,inhibition,[17],15.5%
same,inhibition,[18],-2.77%
same,inhibition,[19],0.25%
same,inhibition,[20],-4.42%
COc1ccc(-c2ccncc2)cc1C(N)=O,inhibition,[1],11.4%
same,inhibition,[2],4.92%
same,inhibition,[3],5.68%
same,inhibition,[4],5.98%
same,inhibition,[5],11.3%
same,inhibition,[6],3.52%
same,inhibition,[7],6.29%
same,inhibition,[8],2.72%
same,inhibition,[9],9.41%
same,inhibition,[10],4.39%
same,inhibition,[11],6.78%
same,inhibition,[12],9.12%
same,inhibition,[13],1.15%
same,inhibition,[14],5.72%
same,inhibition,[15],17.5%
same,inhibition,[16],11.3%
same,inhibition,[17],12.4%
same,inhibition,[18],-0.54%
same,inhibition,[19],-5.88%
same,inhibition,[20],-1.18%
Cc1nnc(-c2ccc(C)c(-c3ccc(C(=O)Nc4cccc(C#N)c4)cc3)c2)o1,inhibition,[1],10.9%
same,inhibition,[2],2.05%
same,inhibition,[3],2.02%
same,inhibition,[4],4.97%
same,inhibition,[5],6.48%
same,inhibition,[6],7.9%
same,inhibition,[7],12.9%
same,inhibition,[8],4.42%
same,inhibition,[9],8.03%
same,inhibition,[10],4.58%
same,inhibition,[11],15.7%
same,inhibition,[12],1.95%
same,inhibition,[13],3.79%
same,inhibition,[14],1.81%
same,inhibition,[15],1.44%
same,inhibition,[16],3.95%
same,inhibition,[17],6.82%
same,inhibition,[18],-0.52%
same,inhibition,[19],0.42%
same,inhibition,[20],3.5%
Cc1cc(O)cc(C)c1/C=C/c1cncc(-c2nn[nH]n2)c1,inhibition,[1],49.5%
same,inhibition,[2],6.95%
same,inhibition,[3],33.8%
same,inhibition,[4],12.8%
same,inhibition,[5],12.1%
same,inhibition,[6],1.14%
same,inhibition,[7],9.47%
same,inhibition,[8],8.88%
same,inhibition,[9],9.42%
same,inhibition,[10],3.32%
same,inhibition,[11],14.4%
same,inhibition,[12],3.43%
same,inhibition,[13],8.76%
same,inhibition,[14],6.66%
same,inhibition,[15],11.7%
same,inhibition,[16],11.4%
same,inhibition,[17],69.4%
same,inhibition,[18],9.68%
same,inhibition,[19],48.1%
same,inhibition,[20],-3.2%
COc1cccc(-n2ncc3c(N/N=C/c4cccc(F)c4)ncnc32)c1,inhibition,[1],51.1%
same,inhibition,[2],1.84%
same,inhibition,[3],2.7%
same,inhibition,[4],9.51%
same,inhibition,[5],9.99%
same,inhibition,[6],2.64%
same,inhibition,[7],18.3%
same,inhibition,[8],3.55%
same,inhibition,[9],9.3%
same,inhibition,[10],4.94%
same,inhibition,[11],19.5%
same,inhibition,[12],7.02%
same,inhibition,[13],24.4%
same,inhibition,[14],3.12%
same,inhibition,[15],10.6%
same,inhibition,[16],0.4%
same,inhibition,[17],57.2%
same,inhibition,[18],-0.72%
same,inhibition,[19],2.55%
same,inhibition,[20],9.4%
COc1ccc(-c2coc3ncnc(N)c23)cc1,inhibition,[1],12.1%
same,inhibition,[2],1.9%
same,inhibition,[3],2.14%
same,inhibition,[6],4.27%
same,inhibition,[7],11.7%
same,inhibition,[8],4.56%
same,inhibition,[9],5.32%
same,inhibition,[10],10.4%
same,inhibition,[11],11%
same,inhibition,[12],8.95%
same,inhibition,[13],5.93%
same,inhibition,[14],6.03%
same,inhibition,[15],7.88%
same,inhibition,[16],5.47%
same,inhibition,[17],8.84%
same,inhibition,[18],-2.61%
same,inhibition,[19],-2.53%
same,inhibition,[20],-0.77%
CS(=O)(=O)Nc1ccc(N/C=C2\C(=O)Nc3ccccc32)cc1,inhibition,[1],38%
same,inhibition,[2],-0.66%
same,inhibition,[3],0.76%
same,inhibition,[4],-3.21%
same,inhibition,[5],20.1%
same,inhibition,[6],10.4%
same,inhibition,[7],49.4%
same,inhibition,[8],17.9%
same,inhibition,[9],66.2%
same,inhibition,[10],8.53%
same,inhibition,[11],50%
same,inhibition,[12],-3.2%
same,inhibition,[13],6.3%
same,inhibition,[14],1.48%
same,inhibition,[15],6.73%
same,inhibition,[16],-2.8%
same,inhibition,[17],8.01%
same,inhibition,[18],-2.57%
same,inhibition,[19],1.32%
same,inhibition,[20],-1.22%
COc1cc2ncn(-c3cc(O[C@@H](C)c4ccccc4Cl)c(C(N)=O)s3)c2cc1OC,inhibition,[1],68.2%
same,inhibition,[2],5.42%
same,inhibition,[3],4.28%
same,inhibition,[4],-0.4%
same,inhibition,[5],14%
same,inhibition,[6],33.6%
same,inhibition,[7],72.1%
same,inhibition,[8],8.18%
same,inhibition,[9],38.3%
same,inhibition,[10],32.5%
same,inhibition,[11],72%
same,inhibition,[12],-0.14%
same,inhibition,[13],2.55%
same,inhibition,[14],5.59%
same,inhibition,[15],29.1%
same,inhibition,[16],10.3%
same,inhibition,[17],30.1%
same,inhibition,[18],-3.6%
same,inhibition,[19],-1.13%
same,inhibition,[20],-2.93%
COc1ccc2cc(-c3c(-c4ccncc4)nc(-c4ccc([S+](C)[O-])cc4)n3C)ccc2c1 (stereo not drawn),inhibition,[1],4.23%
same,inhibition,[2],2.23%
same,inhibition,[3],1.18%
same,inhibition,[4],3.6%
same,inhibition,[5],4.13%
same,inhibition,[6],4.55%
same,inhibition,[7],8.7%
same,inhibition,[8],3.54%
same,inhibition,[9],-0.15%
same,inhibition,[10],5.77%
same,inhibition,[11],-4.94%
same,inhibition,[12],4.56%
same,inhibition,[13],4.27%
same,inhibition,[14],4.08%
same,inhibition,[15],5.77%
same,inhibition,[16],4.77%
same,inhibition,[17],8.58%
same,inhibition,[18],-0.98%
same,inhibition,[19],-1.29%
same,inhibition,[20],-1.34%
Cc1ccc(C(=O)NC2CCCCC2)cc1-c1ccc(C(=O)NCC2CC2)cc1,inhibition,[1],9.04%
same,inhibition,[2],0.19%
same,inhibition,[3],0.68%
same,inhibition,[4],3.32%
same,inhibition,[5],9.58%
same,inhibition,[6],5.5%
same,inhibition,[7],7.84%
same,inhibition,[8],5.44%
same,inhibition,[9],4.79%
same,inhibition,[10],10.8%
same,inhibition,[11],23%
same,inhibition,[12],-5.44%
same,inhibition,[13],3.46%
same,inhibition,[14],6.22%
same,inhibition,[15],7.1%
same,inhibition,[16],0.23%
same,inhibition,[17],4.58%
same,inhibition,[18],2.6%
same,inhibition,[19],0.74%
same,inhibition,[20],-0.6%
